The text below walks through data of the supplement of paper PMC13380429.

Assay [1] relates to Vero E6 infected with SARS-CoV-2. In words: morphology score (similarity to uninfected cells); higher = more like uninfected cells. The note with it: 24 h.
Assay [2] has the same test system. In words: SARS-CoV-2 infection rate relative to infected DMSO; higher = more infection, active = 60 or less. The following applies: 24 h.

The compound `CC(C)C(=O)OC[C@@]1(N=[N+]=[N-])O[C@@H](n2ccc(N)nc2=O)[C@H](OC(=O)C(C)C)[C@@H]1OC(=O)C(C)C` [balapiravir] (10 µM) came in with a morphology score in assay [1] of 0.0882. In assay [2], the SARS-CoV-2 infection rate was 88% (inactive).

The compound `O=c1c(O)c(-c2ccc(O)cc2)oc2cc(O)cc(O)c12` [kaempferol] (10 µM) had a morphology score in assay [1] of 0.215. The SARS-CoV-2 infection rate in assay [2] is 108% (inactive).

On to `CC[N+](CC)(CC)CC(=O)Nc1c(C)cccc1C` (10 µM), for which the morphology score in assay [1] was found to be 0.0409. Further, the SARS-CoV-2 infection rate in assay [2] was 104% (inactive).

As for `Nc1nc(=O)c2sc(=O)n([C@@H]3O[C@H](CO)[C@@H](O)[C@H]3O)c2[nH]1` (10 µM), the morphology score in assay [1] is 0.013. The SARS-CoV-2 infection rate in assay [2] was 100% (inactive).

In assay [1], `Nc1nc(Nc2ccccc2)nc2c1ncn2[C@@H]1O[C@H](CO)[C@@H](O)[C@H]1O` (10 µM) registered a morphology score of 0.144. Besides, the SARS-CoV-2 infection rate in assay [2] was 102% (inactive).

`Nc1nc(-c2ccc(Cl)c(Cl)c2)c(-c2ccncc2)s1` (10 µM): the morphology score in assay [1] was 0.37. In assay [2], the SARS-CoV-2 infection rate is 99.5% (inactive).

On to `CC(OC(=O)NCC1(CC(=O)O)CCCCC1)OC(=O)C(C)C` (configuration not stated) [gabapentin-enacarbil] (10 µM), for which the morphology score in assay [1] was -0.0175. In addition, in assay [2], the SARS-CoV-2 infection rate is 112% (inactive).

The compound `CN1C(=O)C(N2CCCCC2)S/C1=C\C(=O)O` (configuration not stated) [ozolinone] (10 µM) had a morphology score in assay [1] of 0.00951. Besides, the SARS-CoV-2 infection rate in assay [2] was 108% (inactive).

Consider `CNCc1ccc(-c2[nH]c3cc(F)cc4c3c2CCNC4=O)cc1` [rucaparib] (10 µM), for which the morphology score in assay [1] stood at 0.234. In assay [2], the SARS-CoV-2 infection rate was 83% (inactive).

In assay [1], `Nc1cc2c3ccccc3ccc2c2ccccc12` [6-aminochrysene] (10 µM) returned a morphology score of 0.144. The SARS-CoV-2 infection rate in assay [2] was 101% (inactive).

`CCN(CC)CCNC(=O)c1cc(Cl)c(N)cc1OC` [metoclopramide] (10 µM) had a morphology score in assay [1] of -0.00451. Moreover, the SARS-CoV-2 infection rate in assay [2] was 107% (inactive).

In assay [1], `Cc1ccc(Cl)c(Nc2ccccc2C(=O)O)c1Cl` [meclofenamic-acid] (10 µM) had a morphology score of 0.0323. Also, the SARS-CoV-2 infection rate in assay [2] was 108% (inactive).

For the compound `CC(C)(CO)Cc1cc(C(C)(C)C)c(O)c(C(C)(C)C)c1` (10 µM), the morphology score in assay [1] was -0.127. In assay [2], the SARS-CoV-2 infection rate is 108% (inactive).

Take `COc1ccc(O)cc1` [mequinol] (10 µM): in assay [1], the morphology score was -0.0349. For the same compound, the SARS-CoV-2 infection rate in assay [2] was 105% (inactive).

Regarding `Nc1nccc2c1ncn2C1C=C(CO)C(O)C1O` (configuration not stated) [3-deazaneplanocin-A] (10 µM), the morphology score in assay [1] was -0.104. Moreover, the SARS-CoV-2 infection rate in assay [2] is 112% (inactive).

In the case of `O=c1cccc2n1C[C@@H]1CNC[C@H]2C1` [cytisine] (10 µM), in assay [1], the morphology score is 0.0351. Moreover, the SARS-CoV-2 infection rate in assay [2] is 114% (inactive).

In the case of `C=C1C[C@]23C[C@@]1(O)CC[C@H]2[C@@]12C=C[C@H](O)[C@@](C)(C(=O)O1)[C@H]2[C@@H]3C(=O)O` (10 µM), in assay [1], the morphology score is -0.0765. The SARS-CoV-2 infection rate in assay [2] was 109% (inactive).

`O=C1C=Cc2cc(Br)ccc2C1=O` [bonaphthone] (10 µM): in assay [1], the morphology score was -0.0263. In addition, in assay [2], the SARS-CoV-2 infection rate was 103% (inactive).

Compound `CN(C(=O)Cc1ccc(Cl)c(Cl)c1)[C@H](CN1CCCC1)c1ccccc1` (10 µM) returned a morphology score in assay [1] of 0.793. Moreover, the SARS-CoV-2 infection rate in assay [2] was 21.5% (active).

In assay [1], `O=c1ncn2nc(Sc3ccc(F)cc3F)ccc2c1-c1c(Cl)cccc1Cl` (10 µM) had a morphology score of -0.049. Moreover, the SARS-CoV-2 infection rate in assay [2] was 108% (inactive).

`CCCNS(=O)(=O)Nc1ncnc(OCCOc2ncc(Br)cn2)c1-c1ccc(Br)cc1` [macitentan] (10 µM) had a morphology score in assay [1] of -0.0952. Besides, the SARS-CoV-2 infection rate in assay [2] was 112% (inactive).

For the compound `Cc1[nH]c2ccc(F)cc2c1-c1nc2c3cccnc3c3ncccc3c2[nH]1` (10 µM), the morphology score in assay [1] was found to be 0.21. Moreover, the SARS-CoV-2 infection rate in assay [2] was 102% (inactive).

Take `COc1ccc2[nH]c(I)c(CCNC(C)=O)c2c1` [2-iodomelatonin] (10 µM): the morphology score in assay [1] stood at 0.0455. Further, the SARS-CoV-2 infection rate in assay [2] is 88% (inactive).

On to `Nc1nc(OCc2ccccc2)c2nc[nH]c2n1` [O6-benzylguanine] (10 µM), for which, in assay [1], the morphology score came out at 0.112. The SARS-CoV-2 infection rate in assay [2] was 108% (inactive).

With `CCCc1c(OCC(O)COc2ccc3c(=O)cc(C(=O)O)oc3c2CCC)ccc(C(C)=O)c1O` (configuration not stated) (10 µM), the morphology score in assay [1] was determined as 0.197. Moreover, in assay [2], the SARS-CoV-2 infection rate is 99.5% (inactive).

`C#Cc1cnc2nc(O)n(C(CC)CC)c2n1` [tirasemtiv] (10 µM): the morphology score in assay [1] was -0.109. Also, the SARS-CoV-2 infection rate in assay [2] was 104% (inactive).

Compound `COc1cccc(CCc2ccccc2OCC[C@@H]2C[C@@H](O)CN2C)c1` (10 µM) came in with a morphology score in assay [1] of 0.533. The SARS-CoV-2 infection rate in assay [2] was 54.5% (active).

The compound `C[C@@H](N[C@H]1CCCC[C@@H]1NC(=O)c1ccc(Cl)cc1)c1cccc2ccccc12` [Calhex-231] (10 µM) returned a morphology score in assay [1] of 0.134. Further, in assay [2], the SARS-CoV-2 infection rate is 91.5% (inactive).

In assay [1], `O=C1OC(CN2CCOCC2)CN1/N=C/c1ccc([N+](=O)[O-])o1` (configuration not stated) [furaltadone] (10 µM) displayed a morphology score of 0.0402. Moreover, the SARS-CoV-2 infection rate in assay [2] was 97% (inactive).

In assay [1], `CC(C)(C)NC[C@H](O)COc1nsnc1N1CCOCC1` [timolol] (10 µM) registered a morphology score of -0.002. Moreover, the SARS-CoV-2 infection rate in assay [2] was 98.5% (inactive).

`O=C(O)c1ccc(-n2nc(-c3ccccc3O)nc2-c2ccccc2O)cc1` [deferasirox] (0.833333 µM): the morphology score in assay [1] was found to be 0.0304. In assay [2], the SARS-CoV-2 infection rate was 114% (inactive).
